# From paper PMC4336329 (PLoS ONE, 2015)
# Hit rate of the full screen: of about 310,000 compounds, about 14,000 (4.5%) showed an effect of 50% or more. Effects have a minus sign here. This excerpt belongs to a sample that is enriched for strong results.
# Target: human ether-à-go-go-related gene (hERG) potassium channel (human, UniProt Q12809)
# Assay: primary screen, population patch clamp on CHO cells stably expressing hERG; higher = less effect of the substance
# 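Note: peak tail current of the secondary pulse compared with the same well before compound.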
# Chain of human ether-à-go-go-related gene (hERG) potassium channel (Q12809 whole entry, looked up): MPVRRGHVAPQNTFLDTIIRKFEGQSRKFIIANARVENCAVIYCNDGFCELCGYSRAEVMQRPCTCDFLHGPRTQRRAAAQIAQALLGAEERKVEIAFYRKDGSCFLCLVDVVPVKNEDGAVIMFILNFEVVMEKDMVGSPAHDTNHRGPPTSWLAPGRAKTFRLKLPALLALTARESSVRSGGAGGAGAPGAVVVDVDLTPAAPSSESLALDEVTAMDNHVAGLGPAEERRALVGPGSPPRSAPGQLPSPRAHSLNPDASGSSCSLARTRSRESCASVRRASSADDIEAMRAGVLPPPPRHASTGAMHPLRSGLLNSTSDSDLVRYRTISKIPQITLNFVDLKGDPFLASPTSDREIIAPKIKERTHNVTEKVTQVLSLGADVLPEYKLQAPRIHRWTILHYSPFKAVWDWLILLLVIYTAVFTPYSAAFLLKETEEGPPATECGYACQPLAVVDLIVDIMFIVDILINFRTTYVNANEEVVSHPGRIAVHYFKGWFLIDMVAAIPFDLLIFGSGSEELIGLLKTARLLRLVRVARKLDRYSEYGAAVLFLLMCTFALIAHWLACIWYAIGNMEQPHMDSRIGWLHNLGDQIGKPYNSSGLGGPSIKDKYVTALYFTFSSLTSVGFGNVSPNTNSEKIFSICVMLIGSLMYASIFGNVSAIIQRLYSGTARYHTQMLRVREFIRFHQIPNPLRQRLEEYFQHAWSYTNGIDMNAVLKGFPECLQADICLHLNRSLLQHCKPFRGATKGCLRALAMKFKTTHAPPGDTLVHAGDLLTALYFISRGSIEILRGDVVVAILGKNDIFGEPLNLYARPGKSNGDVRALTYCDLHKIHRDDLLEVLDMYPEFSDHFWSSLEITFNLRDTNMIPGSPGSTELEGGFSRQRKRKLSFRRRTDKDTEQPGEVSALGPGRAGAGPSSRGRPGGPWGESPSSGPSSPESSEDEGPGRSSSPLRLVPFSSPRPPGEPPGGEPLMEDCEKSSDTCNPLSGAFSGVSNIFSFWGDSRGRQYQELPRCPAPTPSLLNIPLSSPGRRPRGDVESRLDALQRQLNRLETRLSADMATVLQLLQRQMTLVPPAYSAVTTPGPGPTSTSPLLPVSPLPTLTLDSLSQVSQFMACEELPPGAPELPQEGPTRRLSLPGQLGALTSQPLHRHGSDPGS
row,SMILES,"hERG current change (%, negative = inhibition) at 10uM [%]"
1,Cc1ccc(OCCOc2cccc(Br)c2)c([N+](=O)[O-])n1,0.558
2,COc1ccc(NC(=S)N2CCN(C(=O)C3CCCO3)CC2)cc1 (stereo not drawn),11.8
3,Cc1cccc(NC(=O)c2cc(NC(=O)c3ccco3)ccc2Cl)n1,-29.1
4,Cc1ccccc1NS(=O)(=O)c1ccc(OCC(=O)NCc2cccnc2)cc1,-32.8
5,COc1ccc(C2C(C(=O)Nc3cccnc3)=C(C)Nc3nc(-c4cccs4)nn32)cc1 (stereo not drawn),-39.6
6,CC(C)(C#N)NC(=O)c1ccco1,4.37
7,CCOC(=O)c1sc2nc(CC(=O)OC)nc(NCC(=O)OC)c2c1C,-9.05
8,Cc1cccc(OCCn2c(=O)sc3ccccc32)c1,-3.38
9,CCN1C(=O)/C(=C/c2ccc(OC)c(OC)c2)N=C1SCC(=O)NCc1ccco1,-15.1
10,CCCn1nc(C(=O)NNC(=O)CCCOc2ccc(OC)cc2)c2ccccc2c1=O,-8.53
11,CCCCSc1nnc(-c2ccc(C)cc2)n1C,-33.7
12,Cc1ccc(S(=O)(=O)N2CCN(C(=O)c3ccc(-n4cncn4)c([N+](=O)[O-])c3)CC2)cc1C,-72.7
13,O=C(CN1CCN(c2ccccn2)CC1)Nc1cc(C(F)(F)F)ccc1Cl,-3.6
14,O=C(c1cc2ccccc2o1)N1CCCC1,10.8
15,O=C(N/N=C/c1ccncc1)c1cccc([N+](=O)[O-])c1,-5.83
16,CCOc1ccc(S(=O)(=O)Nc2cc(OC)c(OC)cc2C(=O)O)cc1,3.94
17,Cc1ccccc1C(=O)NCCc1nnc(SCC(=O)Nc2nc(-c3ccccc3)cs2)n1C,7.36
18,O=C(O)C(=O)O.O=C(c1ccccc1)c1ccc(OCCCN2CCCC2)cc1,-70.6
19,Clc1cccc(OCCCCN2CCCCC2)c1,-36.6
20,O=C(Nc1ccc(CN2CCOCC2)cc1)c1ccc(-c2cccc(Cl)c2)o1,-52.8
21,COc1ccc(C(=O)N/N=C(\C)Cn2nc([N+](=O)[O-])cc2C)cc1,-15.8

row,SMILES,"hERG current change (%, negative = inhibition) at 10uM [%]"
1,COc1ccc(-c2nnc(SCCC(=O)O)n2C)cc1OC,-6.37
2,O=C(Nc1nccs1)C(c1ccccc1)N1CCCC1 (stereo not drawn),-7.89
3,COc1ccc2oc(C(=O)NN3C(C)CCCC3C)c(C)c2c1 (stereo not drawn),16.1
4,C=CCN1C(=O)c2ccc(C(=O)N3CCN(S(=O)(=O)c4ccccc4Br)CC3)cc2C1=O,-41.2
5,CCOC(=O)N1CCN(C(=O)c2cc3cc(F)ccc3[nH]2)CC1,-19.8
6,CCOC(=O)C1CCN(S(=O)(=O)c2ccc(C(=O)OC)cc2)CC1,-1.7
7,O=C(CC1SC(=Nc2ccccc2F)N(CCN2CCOCC2)C1=O)Nc1ccc(F)cc1F (stereo not drawn),-13.1
8,CCN1CCN(Cc2ccc(NC(=O)Nc3ccc(SC)cc3)cc2)CC1,-44.5
9,CC1CCCN(CCCCOc2cccc(Br)c2)C1.O=C(O)C(=O)O (stereo not drawn),-69
10,CC(C)(CC(=O)O)CC(=O)N1CCN(c2nc3ccc(Cl)cc3s2)CC1,14.2
11,COc1cccc(C(=O)NC(=S)Nc2ccc3[nH]c(=O)[nH]c3c2)c1,-70.3
12,O=c1cc(CSc2nnc(COc3cccc4ccccc34)o2)c2ccccc2[nH]1,22.2
13,CC(CN1C(C)CCCC1C)OC(=O)c1ccccc1Cl (stereo not drawn),-26.8
14,COc1ccc2c(c1OC)C(=O)O[C@@H]2[C@H]1c2c(cc3c(c2OC)OCO3)CCN1C,-2.49
15,Cl.O=C(c1ccccc1)c1coc2ccc(O)c(CN3CCOCC3)c12,-60.7
16,CNc1ccc(Cl)cc1C(N)=O,26.1
17,COc1ccccc1NC(=O)N(CCN1CCCC1)Cc1cc2cc(C)ccc2[nH]c1=O,-64.8
18,CCOc1ccccc1N(CC(=O)NC1CCCCC1)C(=O)CCC(=O)Nc1cc(C)ccn1,3.35
19,Cc1ccc2oc(=O)cc(CN3CCOCC3)c2c1,-8.53
20,COc1ccc(C(=O)N=c2sc3c(C)ccc(OC)c3n2C)cc1OC,7.38
21,Cc1ccccc1CNC(=O)C1CCN(c2nnc(N3CCCC3=O)s2)CC1,19.3
